# Experimental data published in PubChem BioAssay AID588502 (Sanford-Burnham Center for Chemical Genomics, 2011).
# Potency and affinity values are given separately. Unmarked numbers belong to inactive results. The rule behind the calls is not given here.
# Experiment: dose response, counter-screen, biochemical, fluorescence, single-stranded RNase substrate (AID 588502)
# Settings: oligo substrate without MazF, fluorescence increase, 5 h
structure (smiles),measurement,value
CC1CCC(=NNS(=O)(=O)c2ccc([N+](=O)[O-])cc2)CC1 (stereo unspecified),EC50,> 99 µM
